Assay results from the supplement of paper PMC11417369.
The full ranking holds about 25,000 sequences; the median of “ln(normalized median fluorescence intensity)” is about 9.3, and the highest 2% start at about 10. Many of the other results were omitted from the sample, so the highest values are more common in it than they were.

These sequences were tested on PF3D7_0420300 AP2 domain 1 (GST-tagged) (assay: gcPBM binding intensity (ln(normalized median fluorescence intensity)); higher = stronger DNA binding).
Method in brief: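 An Agilent 4 × 180k array of primer-extended double-stranded 36-bp intergenic genomic probes, with negative controls, was incubated for 1 h with GST-tagged P. falciparum DNA-binding domains expressed in E. coli. Alexa488 anti-GST antibody detected bound protein, scanned at 488 nm. Binding intensity is the highest Masliner-normalised natural-log median intensity across replicate spots of either probe orientation.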

Row | Sequence | gcPBM binding intensity (ln)
1 | GATAAATTAAAACACACACACATATATATATATATA [CACACA_site3962] | 9.67
2 | AGTATACACGAACACACACACACATATATAAATATA [CACACA_site6913] | 10.3
3 | TTAAACGTACATAATACACACACATGTAGACATATA [CACACA_site8635] | 9.79
4 | TACGCTCCCAGACACACACACACACCGATATAATAT [CACACA_site8098] | 10.3
5 | GTATCAAAAGAATACACACACACATACAGATATATA [CACACA_site5975] | 10.1
6 | ACTGTGGGAATAACCACACACACACCCACATATATA [CACACA_site3542] | 10
7 | CACATACACATACAAACACACATTATATATATATAT [CACACA_site8460] | 9.62
8 | AAAAAAAAAAAAAACACACACATACACCCAAAAATG [CACACA_site4223] | 9.84
9 | TATATAAATAGACACACACACATATAAATATAAATA [CACACA_site6503] | 10.1
10 | TTGTTTTGCTAAAAATGTACTCTATATAAAAGCTTT [XGTACX_site4027] | 8.98
11 | AATAAAATAAAATACACACATACATACATACAAATG [CACACA_site2438] | 10.2
12 | TGAGAGTTCTCATATGCACACAAAAAACTTTCATTT [CACACA_site7898] | 9.28
13 | ATAGTAATAGAATGATTGCACTTAAATTTTCCCTCT | 9.19
14 | TTATCCTTGTAACAATGTACACATTATTTAATACTT [XGTACX_site1830] | 9.29
15 | CACGCATACAGACACACACACACACGGATATAAATA [CACACA_site6445] | 10.3
16 | CAAACACCCAAACACACACACACATACATACATACA [CACACA_site8044] | 10.2
17 | CAACATTTGAGACACACACACATACAAACAAACAAA [CACACA_site7538] | 10
18 | AAAGAAATAAGGTGCACACATATACAGATATATATA [CACACA_site4399] | 9.66
19 | TATATATATTGTTATTGTACACAAATATAGGAAATA [XGTACX_site7110] | 9.23
20 | TATTTTTATATAATGTGTACTTATACCTTATTTTTT [XGTACX_site1658] | 9.3
21 | TTTTCAGAAAAGAGAAACTTTATTTTTCACAACCGA [TGCATGCA_negctrl_site389] | 8.85
22 | TAATTAACAAACTATAGTACACAAAATACTTCATAT [XGTACX_site6375] | 9.44
23 | AAAAAAAACATCCTCACACATATATATATATATATA [CACACA_site5166] | 9.18

Row | Sequence | gcPBM binding intensity (ln)
24 | AAAAAAAAAAAACACACACACACACTAGTATATAAA [CACACA_site4783] | 10.2
25 | AAAGAAAAAAAAAACACACACACACGCATTCAATAT [CACACA_site6169] | 10.1
26 | AAAGAAAAAAAAAAAACACACAAAAAAAATCAAAAT [CACACA_site2871] | 9.94
27 | AAAAATTTGGCATACACACACACACCCACACCCACA [CACACA_site587] | 10.2
28 | CATACACAGAAACACACACACATATATACATATATA [CACACA_site1094] | 10.1
29 | AATAAATATAAATACACACCCATATAAATATAAATA [CACACA_site7264] | 9.85
30 | TATAGATACATATACACACACACACCGACATATATA [CACACA_site9138] | 10.3
31 | TGGTAATACACATACACACACACATACACATATATA [CACACA_site7312] | 10.2
32 | CACCCATAGAAACACACACACGCATAAAAAAAAAAA [CACACA_site1513] | 9.71
33 | TTTTTTTTTTATTTTGCACACTTCTAATTTAGTTCT [CACACA_site5828] | 9.45
34 | GAACGAAACTTTCTTACACACATTGAAATTTTTTTC [CACACA_site1779] | 9.62
35 | AACAAATACGAACACACACACACACTAAAAAAAAAA [CACACA_site6386] | 10.2
36 | AACAAACACAGACACACACACACACCCAAATGATTA [CACACA_site2431] | 10.2
37 | TTACCAAAAACCTCAAGTACAAAAAATCCCTAATAT [XGTACX_site2313] | 9.37
38 | AAAAAAAAAAGACACACACACACATACACATACATA [CACACA_site7362] | 10.2
39 | AGACAGCGCACAAACACACAAACACCCACCCACATA [CACACA_site451] | 10.2
40 | TAAATAAATACATACACACACATACCTATATTTATA [CACACA_site7466] | 9.93
41 | CTGAATGTATATATTTGTACATATATATATATATAT [XGTACX_site5557] | 9.16
42 | ATATCGGGTGCATTAACACACATTTATTTGAATAAA [CACACA_site2350] | 9.24
43 | TTTTTATTTATTAATACACACACACCCACCCACAAA [CACACA_site7965] | 10.1
44 | AAAAAAAAAAAAAACATACACACAAATATATACATA [CACACA_site4010] | 9.67
45 | TGTTGATTTATCCTGTGTACGGATATATATCTTTCA [XGTACX_site7826] | 9.27
46 | ACCATATAAATAAACACACACACACCGATATATATA [CACACA_site5310] | 10.1

Row | Sequence | gcPBM binding intensity (ln)
47 | TTGGCATACAGACACACACACACACGCCCACATATA [CACACA_site6425] | 10.2
48 | ATTAAAAGGGGGTTTACATGTGTGTGTGTAATATGG [TGCATGCA_negctrl_site293] | 10.2
49 | ATATATATGGAAACAGTGCAATACATATATATATAT | 9.71
50 | ATATGACTGTTCATTTGTACGTATAATTATATACGT [XGTACX_site3372] | 9.33
51 | GTATTCTACAGACACATACACACATATATATATATA [CACACA_site3427] | 9.7
52 | TGGCATATATATAAATGTACTTTCTTTCTATCTGTT [XGTACX_site8483] | 9.34
53 | TACCTATAAAAGTACACACACACACGGATATAAATA [CACACA_site6569] | 10.3
54 | ATAAAAAAATCAGACACACACACGTAAACACATACA [CACACA_site5529] | 10.1
55 | TATATATATAATATTGCACACAAAATTAAAAGTAAA [CACACA_site7889] | 9.47
56 | TCATTTCACAGACACACACACACAAGATATTTCCTT [CACACA_site7774] | 10
57 | TAATAATAGTAAATATGTACATATATATATATATAG [XGTACX_site4602] | 9.26
58 | TTAATAAGAGAGCAATAGGTGGACTGTTTCTTTTAT [CACACA_negctrl_site1239] | 9.22
59 | TATATATTTATTTATAGTACACTATTTATGAAAACC [XGTACX_site3062] | 9.1
60 | AATATAAAAATATAAAAACACACGTAAAAAAATTTA [CACACA_site3399] | 9.73
61 | GCAACAAAAAATCAGACATGCATTTTAAAATGAATA [TGCATGCA_site846] | 9.14
62 | AATAAAGCAATAAATACACACATATTTATATTTATA [CACACA_site7390] | 9.56
63 | AACCACATACATATAACACACATATACAATATATAT [CACACA_site8607] | 9.65
64 | GTTCATAAATTAAACACACACACACCCCTGGATACC [CACACA_site3331] | 10.2
65 | AAAAATAAAGGATATACACACTAATTATATATATAT [CACACA_site5550] | 9.51
66 | AAAAATATAAACTGCACACACACAAAAAAAGAAAAA [CACACA_site648] | 10.1
67 | ATCTTATATGATCACACACACACGCACAAAACAGAA [CACACA_site4913] | 10.1
68 | AAAAAAAAAAAAAAATGTACATTATACACATTATAT [XGTACX_site6824] | 9.28
69 | TAAATACAGACATATACACACATATATATATATATA [CACACA_site4382] | 9.28

Row | Sequence | gcPBM binding intensity (ln)
70 | TACACATACAGACATACACACATACACATATACACA [CACACA_site6918] | 9.88
71 | AATATATACATATATACACACACATATATATATATA [CACACA_site8907] | 9.75
72 | GAAAAGAAAAATAAACGTACATAAATATTAACATTA [XGTACX_site8213] | 9.2
73 | TATATAAAGAAACACACACACACCTTATAATTATTA [CACACA_site4062] | 10
74 | TAATTTTCTTTTTATCGTTTTTTTTTTTTTTTTTTT [XGTACX_negctrl_site432] | 9.02
75 | TGGATGTTAATATAGTGTACATTTATAAGTCAGTAT [XGTACX_site2949] | 9.45
76 | AAAAAAAAAAAAAAAAAAAAACACCCAAAAAAATAT [XGTACX_negctrl_site210] | 9.62
77 | AAAGATAAAAAAAGTACACACACACCGATATATATA [CACACA_site9006] | 10.2
78 | CATACATACAGACACACACACATATAAATACATACA [CACACA_site6533] | 10
79 | TATTATTCTACTATTATATTCTATATTATTTATAGT [CACACA_negctrl_site499] | 9.37
80 | AATAAATAAATATATACACACATATATATATAATAT [CACACA_site921] | 9.6
81 | AGATAAAATAAATACACACACATAAATACGTACAAA [CACACA_site4739] | 10.2
82 | ATAAATAAATAAAAGCGTACATATATATAAAATATA [XGTACX_site8107] | 9.39
83 | ATTTTTCTTTTATTAACACACATATAAATAAATACA [CACACA_site2876] | 9.22
84 | TTTTTTTTTTTTTGTAGTACATTATGTATATTTTTA [XGTACX_site7810] | 9.23
85 | AATATATACATACATACATGCATACATATATATAAC [TGCATGCA_site371] | 9.37
86 | AAATACTGATTTGGTTGTACATGTGCACTATATAAC [XGTACX_site3795] | 9.35
87 | AGAATAAAAAGGAACACACACACACGCATATAAATA [CACACA_site7659] | 10.3
88 | AAAAAAAACAGACACACACACATTCAATATAAAACA [CACACA_site41] | 10.2
89 | CTTTGCCTTAAAAAGGAACACACATGCTTTTTTTAG [CACACA_site8219] | 9.22
